Test [1] can be described thus: liver-stage malaria parasite load reduction – cell-based, known kinase inhibitor set, luminescence, hepatoma host viability (AID 624392).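 Note: infected cells incubated roughly two days before readout.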 Conditions: Plasmodium liver stage in hepatoma cells, luciferase luminescence, concentration not given here; liver cell % of control: measured here: host liver cell viability; parasite % of control: stronger effect = lower value.
A short description of test [2]: altered dexamethasone sensitivity, NF-kB reporter, cell-based, luciferase, IL-1B stimulus (AID 624486).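 For percent of negative control (+Dex): 100% = mean signal of vehicle control wells on the plate.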 Conditions: IL-1B + dexamethasone, luminescence; percent of negative control (+Dex): actives lie on both sides, concentration not given here; z-score: measured here: IL-1B alone, no Dex.
Test [3] in a line: C. elegans survival during P. aeruginosa infection – whole organism (AID 651566).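 Note: tested at 14 µM; sign flipped so higher z means a lower ratio.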 The settings on record: C. elegans killed by P. aeruginosa, survival ratio.
A short description of test [4]: pro-inflammatory signaling induction in mouse macrophages – cell-based, murine, luminescence (AID 652131). The settings on record: murine macrophage pro-inflammatory reporter, stronger effect = higher value.
In test [5] the target is Cellular tumor antigen p53 (Homo sapiens) (UniProt P04637). In words: GFP-p53 level modulators in HPV16+ cells – imaging, known kinase inhibitor set, EGFP/DsRed ratio (AID 1053116).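 Note: cells exposed to compounds for 24 h at 37 °C before reading.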 The settings on record: GFP-p53 stability, stronger effect = higher value; EGFP object count: measured here: GFP-p53 positive objects count.
Chain of Cellular tumor antigen p53 (Homo sapiens) (P04637 whole entry, looked up): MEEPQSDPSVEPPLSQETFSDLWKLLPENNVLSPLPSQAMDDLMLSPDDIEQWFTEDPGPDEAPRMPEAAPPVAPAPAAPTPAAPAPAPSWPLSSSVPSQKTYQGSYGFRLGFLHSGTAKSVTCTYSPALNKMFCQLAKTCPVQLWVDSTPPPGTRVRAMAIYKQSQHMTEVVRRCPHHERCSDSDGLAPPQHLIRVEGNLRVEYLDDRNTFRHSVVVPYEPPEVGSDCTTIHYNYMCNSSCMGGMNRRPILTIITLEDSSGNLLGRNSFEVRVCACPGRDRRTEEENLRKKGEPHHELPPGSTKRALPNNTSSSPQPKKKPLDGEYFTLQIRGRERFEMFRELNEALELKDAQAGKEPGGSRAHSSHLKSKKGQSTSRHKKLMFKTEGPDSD
Test [6] can be described thus: inducers of IRF3 signaling, differentiated THP-1 – cell-based, PMA-stimulated THP-1, luminescence (AID 1053176). The settings on record: PMA-differentiated THP-1, IRF3 reporter luminescence; stronger effect = higher value.
The nature of test [7]: MELAS cybrid and Rieske KO viability enhancers – cell-based, MELAS cybrids, Rieske KO mouse fibroblasts, CellTiter-Glo, primary screen (AID 1508586;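 active = mean z-score across replicates of 1.96 or higher in either the MELAS or the Rieske mutant cell line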;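 note: z relative to plate mean and SD of compound and empty wells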). Conditions: low glucose.
Where [8] appears, read: MELAS cybrid survival, CellTiter-Glo 48 h, stronger effect = higher value.
[9] abbreviates: Rieske KO mouse fibroblast survival, CellTiter-Glo 72 h.

Active and inactive are the calls of the source. Unless noted, the rule behind the calls is not given here.

In turn, `COc1ccc2ncn(-c3cc(O[C@H](C)c4ccccc4C(F)(F)F)c(C(N)=O)s3)c2c1` came in with a liver cell % of control in test [1] of 75.6%. For the same compound, the parasite % of control in test [1] is 88.3% (inactive). For the same compound, in test [2], the percent of negative control (+Dex) is 75% (inactive). The z-score is -2.76 in test [2]; 0.355 (inactive) in test [3]; -1.54 (inactive) in test [4]; -0.00963 (inactive) in test [7] (setting [8]); 0.29 in test [7] (setting [9]). The EGFP object count in test [5] is 7.5. Also, in test [5], the EGFP/DsRed ratio is 0.176 (inactive). Further, the fraction signal in test [6] is 0.0035 (inactive).

On to `Nc1nccc(C#Cc2cncnc2Nc2ccc(OCc3cccc(F)c3)c(Cl)c2)n1`, for which the liver cell % of control in test [1] stood at 107%. Besides, the parasite % of control in test [1] is 81.2% (inactive). The percent of negative control (+Dex) in test [2] was 83.5% (inactive). Besides, the z-score was -0.655 in test [2]; 0.82 (inactive) in test [3]; -1.19 (inactive) in test [4]; -0.936 (inactive) in test [7] (setting [8]); 0.011 in test [7] (setting [9]). Moreover, the EGFP object count in test [5] was found to be 313. In addition, the EGFP/DsRed ratio in test [5] is 1.99 (active). Further, the fraction signal in test [6] was -0.0105 (inactive).

For the compound `NS(=O)(=O)c1ccc(N=Nc2c(O)[nH]c3ccc(C(=O)NCCCn4ccnc4)cc23)cc1`, the liver cell % of control in test [1] amounted to 94%. Moreover, the parasite % of control in test [1] is 116% (inactive). For the same compound, the percent of negative control (+Dex) in test [2] was 83% (inactive). Further, the z-score in test [2] is -0.125; in test [3] it was 0.195 (inactive); in test [4], 0.038 (inactive); in test [7] (setting [8]), -0.0137 (inactive); in test [7] (setting [9]), -0.000813. Besides, the EGFP object count in test [5] was found to be 6. Also, the EGFP/DsRed ratio in test [5] is 0.239 (inactive). The fraction signal in test [6] is -0.0065 (inactive).

For the compound `C#Cc1cccc(Nc2ncnc3ccc(OCCCCNCCS(C)(=O)=O)cc23)c1`, in test [1], the liver cell % of control stood at 80.2%. Moreover, the parasite % of control in test [1] is 197% (inactive). Further, the percent of negative control (+Dex) in test [2] was 70.5% (inactive). Further, the z-score in test [2] was -1.95; in test [3], 0.035 (inactive); in test [4], -0.695 (inactive); in test [7] (setting [8]) it was -0.125 (inactive); in test [7] (setting [9]) it was -0.333. Also, the EGFP object count in test [5] was determined as 4. In addition, in test [5], the EGFP/DsRed ratio was 0.148 (inactive). In addition, the fraction signal in test [6] is 0.0175 (inactive).

`CNC(=O)c1ncccc1Nc1nc(Nc2cc3c(cc2OC)CCCN3C(=O)CN(C)C)nc2[nH]ccc12`: the liver cell % of control in test [1] worked out at 91.6%. Further, the parasite % of control in test [1] was 670% (inactive). Also, in test [2], the percent of negative control (+Dex) is 99.5% (inactive). Moreover, the z-score in test [2] was 0.22; in test [3] it was 0.02 (inactive); in test [4] it was 0.337 (inactive); in test [7] (setting [8]), 6.01 (active); in test [7] (setting [9]), 11.9. The EGFP object count in test [5] is 3. For the same compound, the EGFP/DsRed ratio in test [5] is 0.0957 (inactive). For the same compound, the fraction signal in test [6] was -0.01 (inactive).

For `COc1cc(Nc2ncc(-c3ccccc3)o2)cc(OC)c1`, the liver cell % of control in test [1] came to 105%. Also, the parasite % of control in test [1] is 156% (inactive). Also, the percent of negative control (+Dex) in test [2] was 158% (inactive). Further, the z-score in test [2] is 5.51; in test [3], -1.38 (inactive); in test [4], 1.77 (inactive); in test [7] (setting [8]), 0.0476 (inactive); in test [7] (setting [9]) it was -0.415. Also, the EGFP object count in test [5] is 3.5. The EGFP/DsRed ratio in test [5] is 0.0542 (inactive). In addition, in test [6], the fraction signal is 0.0025 (inactive).

In test [1], `NC(=O)c1cc(-c2ccncc2)cc(-c2ccccc2)c1N` came in with a liver cell % of control of 95.8%. Also, the parasite % of control in test [1] was 55.5% (inactive). The percent of negative control (+Dex) in test [2] was 52% (inactive). Also, the z-score in test [2] was -4.61; in test [3], -0.845 (inactive); in test [4], -1.14 (inactive); in test [7] (setting [8]), -0.817 (inactive); in test [7] (setting [9]) it was -0.475. In addition, the EGFP object count in test [5] stood at 2.5. For the same compound, in test [5], the EGFP/DsRed ratio is 0.104 (inactive). The fraction signal in test [6] is 0.0085 (inactive).

On to `COc1cc(N2CCN(C(C)C)CC2)ccc1Nc1nc(Nc2ccc(F)cc2C(=O)NC[C@@H](O)CO)c2cc[nH]c2n1`, for which the liver cell % of control in test [1] was 85%. In addition, the parasite % of control in test [1] is 330% (inactive). The percent of negative control (+Dex) in test [2] is 103% (inactive). For the same compound, the z-score in test [2] was 0; in test [3], -0.875 (inactive); in test [4], -0.151 (inactive); in test [7] (setting [8]), -0.811 (inactive); in test [7] (setting [9]) it was 0.239. Besides, in test [5], the EGFP object count was 3.5. Moreover, the EGFP/DsRed ratio in test [5] was 0.273 (inactive). The fraction signal in test [6] is 0 (inactive).

Compound `COC(=O)Nc1nc2ccc(Oc3ccc(NC(=O)Nc4cccc(Cl)c4)cc3)cc2[nH]1` returned a liver cell % of control in test [1] of 81.3%. Also, in test [1], the parasite % of control was 298% (inactive). Moreover, the percent of negative control (+Dex) in test [2] is 122% (inactive). Besides, the z-score in test [2] is 1.3; in test [3], 1.51 (inactive); in test [4] it was 0.651 (inactive); in test [7] (setting [8]), -0.179 (inactive); in test [7] (setting [9]) it was -0.521. The EGFP object count in test [5] came to 79.5. For the same compound, the EGFP/DsRed ratio in test [5] was 1.2 (inactive). The fraction signal in test [6] was -0.0045 (inactive).

`CC(C)c1ccc(Nc2nccc(-c3cnn4ncccc34)n2)cc1`: the liver cell % of control in test [1] was 146%. Moreover, in test [1], the parasite % of control was 13.9% (active). Moreover, in test [2], the percent of negative control (+Dex) was 12.5% (active). In addition, the z-score is -8.57 in test [2]; 0.07 (inactive) in test [3]; -1.83 (inactive) in test [4]; 0.723 (inactive) in test [7] (setting [8]); -0.0455 in test [7] (setting [9]). Besides, the EGFP object count in test [5] is 3.5. The EGFP/DsRed ratio in test [5] is 0.181 (inactive). Besides, the fraction signal in test [6] was -0.005 (inactive).

As to `OCCCNc1nccc(-c2c(-c3ccc(F)cc3)nn3cc(C(F)(F)F)ccc23)n1`, in test [1], the liver cell % of control turned out to be 124%. Moreover, in test [1], the parasite % of control is 77.5% (inactive). In addition, the percent of negative control (+Dex) in test [2] was 106% (inactive). Besides, the z-score was 1.02 in test [2]; 0.765 (inactive) in test [3]; 0.66 (inactive) in test [4]; -0.607 (inactive) in test [7] (setting [8]); 0.0984 in test [7] (setting [9]). In addition, the EGFP object count in test [5] was 2. Moreover, in test [5], the EGFP/DsRed ratio was 0.0239 (inactive). Also, in test [6], the fraction signal is -0.0065 (inactive).

In test [1], `CCn1c(-c2nonc2N)nc2ccc(F)cc21` had a liver cell % of control of 98%. Moreover, the parasite % of control in test [1] is 113% (inactive). Further, the percent of negative control (+Dex) in test [2] is 82.5% (inactive). The z-score in test [2] was -0.655; in test [3], -0.725 (inactive); in test [4], -0.544 (inactive); in test [7] (setting [8]), -0.0553 (inactive); in test [7] (setting [9]), 0.0939. Besides, in test [5], the EGFP object count is 4. For the same compound, the EGFP/DsRed ratio in test [5] is 0.0296 (inactive). Moreover, in test [6], the fraction signal was 0.0105 (inactive).

`CCC(=O)Nc1ccc(C)c(-c2ccc(C(=O)NCC3CC3)cc2)c1` gave a liver cell % of control in test [1] of 51.4%. For the same compound, the parasite % of control in test [1] is 136% (inactive). For the same compound, the percent of negative control (+Dex) in test [2] is 103% (inactive). Further, the z-score is 1.16 in test [2]; 0.67 (inactive) in test [3]; 1.18 (inactive) in test [4]; -0.0107 (inactive) in test [7] (setting [8]); -0.287 in test [7] (setting [9]). For the same compound, in test [5], the EGFP object count was found to be 3. The EGFP/DsRed ratio in test [5] is 0.0318 (inactive). The fraction signal in test [6] is 0.001 (inactive).

`N#Cc1ccc2c(-c3ccnc(NC4CC4)n3)c(-c3ccc(F)cc3)nn2c1` gave a liver cell % of control in test [1] of 122%. The parasite % of control in test [1] is 87.3% (inactive). Also, in test [2], the percent of negative control (+Dex) was 106% (inactive). Besides, the z-score was 0.525 in test [2]; -0.52 (inactive) in test [3]; 2.06 (inactive) in test [4]; -0.69 (inactive) in test [7] (setting [8]); -0.125 in test [7] (setting [9]). Also, the EGFP object count in test [5] was 0.5. Also, in test [5], the EGFP/DsRed ratio was 0.00284 (inactive). In addition, in test [6], the fraction signal was 0 (inactive).

`COC(=O)Nc1nc2ccc(S(=O)(=O)c3ccc(NC(=O)Nc4cc(C(F)(F)F)ccc4F)cc3)cc2[nH]1` returned a liver cell % of control in test [1] of 80%. The parasite % of control in test [1] was 100% (inactive). The percent of negative control (+Dex) in test [2] was 86.5% (inactive). Further, the z-score is 0.105 in test [2]; -0.105 (inactive) in test [3]; 2.68 (inactive) in test [4]; 0.00101 (inactive) in test [7] (setting [8]); -0.437 in test [7] (setting [9]). Also, the EGFP object count in test [5] came out at 1.5. For the same compound, the EGFP/DsRed ratio in test [5] was 0.00404 (inactive). Moreover, the fraction signal in test [6] was 0 (inactive).

(Values after PubChem BioAssay.)
